Experimental findings from PubChem BioAssay are described below.

A short description of assay [1]: antimalarial activity against Dd2 strain (AID 2302;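 active = growth inhibition above 50% at the single 2 µM test dose, taken to imply half-maximal potency below 2 µM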;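 note: 0% = DMSO untreated growth and 100% = chloroquine plus artemisinin killed control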). The following applies: P. falciparum Dd2 in RBCs, LDH growth readout, 72 h; at 2 µM; hits give high values.
Assay [2] in a line: HepG2 cytotoxicity, primary screen, cytotoxicity control for P. falciparum antimalarial project, cell-based, ATP luminescence (AID 2303;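 active = inhibition above 50%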;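 note: 0% = DMSO wells and 100% = digitonin-killed cells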). The following applies: HepG2 viability, 24-48 h, at 10 µM, hits give high values.
Assay [3] deals with L-lactate dehydrogenase (Plasmodium falciparum (isolate CDC / Honduras)) (UniProt Q27743). Put plainly: PfLDH activity inhibition – cell lysate, 3D7 strain, counter-screen for P. falciparum growth inhibition project (AID 2304).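 Note: 0% = vehicle and 100% = reference inhibitor.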 The following applies: P. falciparum 3D7 crude extract, LDH APAD/NBT absorbance; at 2 µM; hits give high values.
Assay [4] in a line: inhibition of 3D7 malaria parasite growth – strain 3D7 (AID 2306).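 Note: 0% = DMSO wells and 100% = chloroquine plus artemisinin control wells.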 The following applies: P. falciparum 3D7 erythrocytic growth, LDH absorbance, 72 h; at 2 µM; hits give high values.
The target of assay [5] is Calcium-dependent protein kinase 1 (Plasmodium falciparum (isolate 3D7)) (UniProt P62344). Kind of assay: PfCDPK1 kinase inhibitors, biochemical, TCAMS library (AID 1159585; cut-off not given, nearly all actives have IC50 up to about 0.98 µM;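 note: inhibitors leave more ATP so luminescence rises with inhibition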). The following applies: recombinant PfCDPK1, Kinase-Glo ATP depletion luminescence.
For assay [6], the target named is Plasmodium falciparum protein kinase 6 (PK6, PF3D7_1337100) (UniProt Q8IDW1). Kind of assay: PfPK6 kinase inhibitors, biochemical, TCAMS library (AID 1159586). The following applies: recombinant PfPK6, Kinase-Glo ATP depletion luminescence.
Assay [7] has as its target Protein kinase 7 (PK7), Plasmodium falciparum 3D7 (PF3D7_0213400) (UniProt Q7YTF7). Put plainly: inhibition of Plasmodium PK7 catalytic activity – biochemical, TCAMS antimalarial set, Kinase-Glo luminescence (AID 1159587). The following applies: recombinant PfPK7, Kinase-Glo ATP depletion luminescence.
For assay [8], the target named is Calcium-dependent protein kinase 4 (Plasmodium falciparum (isolate 3D7)) (UniProt Q8IBS5). Put plainly: PfCDPK4 kinase inhibitors, biochemical, TCAMS library (AID 1159588; cut-off not given, nearly all actives have IC50 up to about 0.91 µM). The following applies: recombinant PfCDPK4, Kinase-Glo ATP depletion luminescence.

A number with no mark means an inactive call. For some of these results: Entries with a potency or affinity are not part of this list. Active and inactive are the calls of the source. Unless noted, the rule behind the calls is not given here.

Plasmodium falciparum protein kinase 6 (PK6, PF3D7_1337100), sequence (Q8IDW1 1-305): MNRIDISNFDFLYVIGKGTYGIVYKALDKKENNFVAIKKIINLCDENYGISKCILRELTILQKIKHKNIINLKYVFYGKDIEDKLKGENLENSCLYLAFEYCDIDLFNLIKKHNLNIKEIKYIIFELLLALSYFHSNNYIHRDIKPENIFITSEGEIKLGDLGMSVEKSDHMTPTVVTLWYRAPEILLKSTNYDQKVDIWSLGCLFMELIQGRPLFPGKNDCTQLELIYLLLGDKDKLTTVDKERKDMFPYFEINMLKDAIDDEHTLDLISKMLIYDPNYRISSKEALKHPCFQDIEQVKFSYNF
L-lactate dehydrogenase (Plasmodium falciparum (isolate CDC / Honduras)), sequence (Q27743 whole entry, looked up): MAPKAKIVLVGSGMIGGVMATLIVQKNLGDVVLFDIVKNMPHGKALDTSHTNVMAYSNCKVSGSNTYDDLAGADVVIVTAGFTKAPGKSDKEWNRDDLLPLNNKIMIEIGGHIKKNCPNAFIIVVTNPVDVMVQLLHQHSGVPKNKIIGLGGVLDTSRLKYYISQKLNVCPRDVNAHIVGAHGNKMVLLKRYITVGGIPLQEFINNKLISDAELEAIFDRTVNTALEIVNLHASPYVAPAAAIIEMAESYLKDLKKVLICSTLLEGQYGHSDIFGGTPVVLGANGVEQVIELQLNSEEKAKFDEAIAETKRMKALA
Calcium-dependent protein kinase 1 (Plasmodium falciparum (isolate 3D7)), sequence (P62344 whole entry, looked up): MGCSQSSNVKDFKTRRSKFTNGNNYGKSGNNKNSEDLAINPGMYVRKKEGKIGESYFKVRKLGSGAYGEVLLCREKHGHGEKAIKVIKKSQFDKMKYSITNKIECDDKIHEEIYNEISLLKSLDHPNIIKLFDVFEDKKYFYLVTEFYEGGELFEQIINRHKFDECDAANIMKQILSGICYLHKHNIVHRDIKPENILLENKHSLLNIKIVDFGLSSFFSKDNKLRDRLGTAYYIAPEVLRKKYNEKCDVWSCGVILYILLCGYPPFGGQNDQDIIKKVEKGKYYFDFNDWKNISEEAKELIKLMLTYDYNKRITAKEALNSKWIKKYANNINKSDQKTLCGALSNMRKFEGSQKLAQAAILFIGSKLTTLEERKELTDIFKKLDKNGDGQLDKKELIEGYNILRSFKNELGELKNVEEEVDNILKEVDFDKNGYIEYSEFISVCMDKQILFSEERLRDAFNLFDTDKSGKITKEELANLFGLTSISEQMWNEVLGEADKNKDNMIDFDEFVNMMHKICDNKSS
Protein kinase 7 (PK7), Plasmodium falciparum 3D7 (PF3D7_0213400), sequence (Q7YTF7 1-343): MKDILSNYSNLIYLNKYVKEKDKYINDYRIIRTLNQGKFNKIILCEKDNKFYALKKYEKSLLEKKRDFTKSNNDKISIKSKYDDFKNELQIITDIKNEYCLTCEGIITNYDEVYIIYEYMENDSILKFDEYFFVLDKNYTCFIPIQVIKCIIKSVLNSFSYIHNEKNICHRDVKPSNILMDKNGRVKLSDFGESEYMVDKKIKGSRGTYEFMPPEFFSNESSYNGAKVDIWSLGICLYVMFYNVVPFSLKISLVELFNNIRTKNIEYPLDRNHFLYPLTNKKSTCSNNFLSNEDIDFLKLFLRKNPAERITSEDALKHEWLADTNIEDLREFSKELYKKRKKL
Calcium-dependent protein kinase 4 (Plasmodium falciparum (isolate 3D7)), sequence (Q8IBS5 whole entry, looked up): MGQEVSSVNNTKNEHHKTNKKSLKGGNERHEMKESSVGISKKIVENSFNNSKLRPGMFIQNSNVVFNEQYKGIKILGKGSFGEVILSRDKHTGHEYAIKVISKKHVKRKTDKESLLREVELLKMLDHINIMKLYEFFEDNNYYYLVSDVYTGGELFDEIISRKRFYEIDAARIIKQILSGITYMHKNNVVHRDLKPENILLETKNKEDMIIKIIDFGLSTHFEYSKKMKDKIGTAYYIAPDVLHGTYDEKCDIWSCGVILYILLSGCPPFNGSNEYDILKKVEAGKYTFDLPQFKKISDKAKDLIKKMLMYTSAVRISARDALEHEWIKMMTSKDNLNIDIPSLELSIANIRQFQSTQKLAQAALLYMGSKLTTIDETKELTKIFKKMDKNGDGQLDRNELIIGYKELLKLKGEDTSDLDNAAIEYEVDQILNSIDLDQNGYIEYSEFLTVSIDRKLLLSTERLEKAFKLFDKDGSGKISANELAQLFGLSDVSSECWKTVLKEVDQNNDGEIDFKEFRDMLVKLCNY

On to `Cc1noc(-c2ccccc2)c1NC(=O)NC1CCN(CCCCCNC(=O)/C=C/c2ccc(Cl)c(Cl)c2)CC1`, for which the growth inhibition in assay [1] is -3%; in assay [4], 93% (active). Besides, the inhibition in assay [2] and in assay [3] was -3% each time. In addition, the outcome in assay [5], in assay [6], in assay [7] and in assay [8] was inactive.

Regarding `COc1ccc(CNCc2ccc(-c3ccc(-c4nc5c(C)cccc5[nH]4)cc3)cc2)cc1`, the growth inhibition was 97% (active) in assay [1] and 101% (active) in assay [4]. The inhibition in assay [2] is 53% (active); in assay [3], 2%. Moreover, the result in assay [5], in assay [6], in assay [7] and in assay [8] was inactive.

Take `Cc1ccc2nc(C)cc(NN=Cc3ccccc3[N+](=O)[O-])c2c1`: the growth inhibition in assay [1] was 100% (active); in assay [4], 102% (active). Further, the inhibition in assay [2] is 5%; in assay [3] it was -1%. In addition, the result in assay [5], in assay [6], in assay [7] and in assay [8] was inactive.

For the molecule `Cc1ccccc1CNC(=O)Nc1cccc(-c2csc(N=C(N)N)n2)c1`, the growth inhibition in assay [1] was 14%; in assay [4], 99% (active). Further, the figures for the inhibition in assay [2] and in assay [3] were 2% and -2%, respectively. Moreover, the result in assay [5], in assay [6], in assay [7] and in assay [8] was inactive.

`COc1ccc2ncc(F)c(CCN3C[C@H](CNCc4ccc(F)cc4)[C@H](O)C3)c2n1`: the growth inhibition in assay [1] is 21%; in assay [4] it was 93% (active). In addition, the results for the inhibition in assay [2] and in assay [3] were 38% and -1%, respectively. The outcome in assay [5], in assay [6], in assay [7] and in assay [8] was inactive.

As for `O=S(=O)(c1ccc2cc[nH]c2c1)N1CCC[C@@H]1CCN1CCC(c2c[nH]c3cnccc23)CC1`, the values for the growth inhibition in assay [1] and in assay [4] were 0% and 95% (active), respectively. The figures for the inhibition in assay [2] and in assay [3] were 13% and 0%, respectively. Further, the outcome in assay [5], in assay [6], in assay [7] and in assay [8] was inactive.

For the molecule `CNCCNCc1cccc(-c2ccc(-c3nc4c(C)cccc4[nH]3)s2)c1`, the growth inhibition in assay [1] was 8%; in assay [4], 92% (active). Also, the inhibition in assay [2] is 10%; in assay [3] it was -6%. Besides, the result in assay [5], in assay [6], in assay [7] and in assay [8] was inactive.

On to `Fc1ccc2nc(-c3ccc(-c4ccc(CNCC5CCCO5)cc4)cc3)[nH]c2c1` (stereo not given), for which the values for the growth inhibition in assay [1] and in assay [4] were 100% (active) and 101% (active), respectively. The inhibition in assay [2] was 26%; in assay [3] it was -3%. The result in assay [5], in assay [6], in assay [7] and in assay [8] was inactive.

As for `C#CCN(Cc1ccc2nc(N)[nH]c(=O)c2c1)c1ccc(C(=O)N[C@@H](CCC(=O)O)C(=O)O)cc1`, the growth inhibition is 96% (active) in assay [1] and 95% (active) in assay [4]. The inhibition is 45% in assay [2] and 3% in assay [3]. Moreover, the outcome in assay [5], in assay [6], in assay [7] and in assay [8] was inactive.

As to `COc1ccc2nccc([C@@H](O)CN3CCC(c4cc(-c5ccc(Cl)cc5)n[nH]4)CC3)c2n1`, the growth inhibition in assay [1] was 56% (active); in assay [4], 97% (active). Moreover, the inhibition in assay [2] is 43%; in assay [3], 0%. Also, the outcome in assay [5], in assay [6], in assay [7] and in assay [8] was inactive.

In the case of `CN(C)c1ccc(-c2ccc(C(=O)NC3CCN(Cc4cccc(C(F)(F)F)c4)CC3)s2)cc1`, the figures for the growth inhibition in assay [1] and in assay [4] were 77% (active) and 96% (active), respectively. Further, the results for the inhibition in assay [2] and in assay [3] were 35% and 0%, respectively. Moreover, the outcome in assay [5], in assay [6], in assay [7] and in assay [8] was inactive.

As to `COc1ccc(C=C2SC(=N)N(c3ccccc3OC)C2=O)cc1`, the growth inhibition in assay [1] is 95% (active); in assay [4] it was 97% (active). Moreover, the inhibition in assay [2] is 47%; in assay [3] it was 3%. For the same molecule, the result in assay [5], in assay [6], in assay [7] and in assay [8] was inactive.

Take `Cc1c(Cc2ccc(F)cc2)c(Cl)nc2nc(N)nc(N)c12`: the growth inhibition in assay [1] is 1%; in assay [4] it was 92% (active). Besides, the figures for the inhibition in assay [2] and in assay [3] were 66% (active) and -2%, respectively. Also, the result in assay [5], in assay [6], in assay [7] and in assay [8] was inactive.

Take `CC(C)(C)c1nn(-c2ccccc2)c2[nH]c(=O)c(CNCc3ccc4c(c3)OCO4)cc12`: the results for the growth inhibition in assay [1] and in assay [4] were 32% and 92% (active), respectively. Besides, the inhibition in assay [2] is 1%; in assay [3] it was 3%. In addition, the outcome in assay [5], in assay [6], in assay [7] and in assay [8] was inactive.

With `CC(C)[C@H](NC(=O)c1c(F)cccc1F)C(=O)Nc1ccc(Cc2nc3ccccc3s2)cc1`, the growth inhibition in assay [1] is 72% (active); in assay [4] it was 82% (active). In addition, the results for the inhibition in assay [2] and in assay [3] were 3% and 0%, respectively. In addition, the result in assay [5], in assay [6], in assay [7] and in assay [8] was inactive.

Take `Cn1nccc1C(=O)NCCNCc1cccc(-c2ccc(-c3nc4ccccc4[nH]3)s2)c1`: the growth inhibition in assay [1] is 94% (active); in assay [4] it was 100% (active). The inhibition in assay [2] is 22%; in assay [3], -4%. Also, the result in assay [5], in assay [6], in assay [7] and in assay [8] was inactive.

As for `COc1ccc(CNCc2ccccc2)cc1-c1cccc(S(=O)(=O)NCCN2CCCC2)c1`, the values for the growth inhibition in assay [1] and in assay [4] were 36% and 98% (active), respectively. Besides, the inhibition in assay [2] is 37%; in assay [3], -8%. Further, the outcome in assay [5], in assay [6], in assay [7] and in assay [8] was inactive.

For the molecule `Cc1ccc(C(=O)Nc2ccc(F)cc2)cc1-c1nc(NC2CC(C)(C)NC(C)(C)C2)nc2c1ccc(=O)n2-c1c(F)cccc1F`, the growth inhibition in assay [1] is 96% (active); in assay [4], 89% (active). Also, the inhibition in assay [2] is 16%; in assay [3], -2%. For the same molecule, the result in assay [5], in assay [6], in assay [7] and in assay [8] was inactive.

As to `Fc1ccc2nc(-c3ccc(-c4ccc(CNCCc5ccncc5)cc4)s3)[nH]c2c1`, the growth inhibition is 100% (active) in assay [1] and 99% (active) in assay [4]. Also, the inhibition in assay [2] was 34%; in assay [3], -3%. For the same molecule, the result in assay [5], in assay [6], in assay [7] and in assay [8] was inactive.

Regarding `CC(C)(C)CNc1noc(-c2sccc2Br)n1`, the growth inhibition is 71% (active) in assay [1] and 82% (active) in assay [4]. The results for the inhibition in assay [2] and in assay [3] were 4% and -7%, respectively. In addition, the result in assay [5], in assay [6], in assay [7] and in assay [8] was inactive.
